# Measurements as given in PubChem BioAssay (NCI).
# The panel holds about 83,000 compounds, 20% with a hit somewhere; the sample as a whole holds those more often.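 Values shown are percent growth following 48 h exposure of cells in 96-well plates to a single concentration of compound; below 10 was considered active.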 Unmarked numbers belong to inactive results. The source made the active and inactive calls.
# Tested on: MDA-MB-468 breast
# Assay: NCI-60 one-dose screen, 48 h (100 = growth as untreated, 0 = no growth, -100 = all killed)
# Details: 10 µM unless noted
row,SMILES,growth
1,Cc1ccc(S(=O)(=O)c2ccc3[nH]c(=O)[nH]c(=O)c3c2)cc1,102%
2,NC(=O)NNC(=O)c1ccccc1,110%
3,NC(=Nc1ccccc1)SCCCCSC(N)=Nc1ccccc1,82.6%
4,CC/C(Cc1ccccc1)=C(\c1ccc(OCCCN(C)C)cc1)c1ccc(OC(=O)NCc2ccccc2)cc1,56.8%
5,CCCCOc1ccc(C(C)(C)c2ccc(OCCCC)cc2)cc1,132%
6,CCc1cccc2c3c(sc12)C(c1ccc(Cl)cc1)C(C#N)=C(/N=C/c1ccc(Cl)cc1)O3 (configuration not stated),-16.3% (active)
7,OCc1cnc2ccccc2c1NC1CCCCCC1,59.8%
8,CCN(CC)C(=O)CC1=C(C)/C(=C/c2[nH]c(-c3ccc[nH]3)cc2OC)N=C1C,29.9%
9,COc1ccc(/C=C/c2c(C(C)=O)c(C)nc3ccccc23)cc1,39.6%
10,O=C(N/N=C/c1ccc([N+](=O)[O-])cc1)c1ccc2nc(-c3ccc(Cl)cc3)[nH]c2c1,-38.9% (active)
11,NC(=O)Nc1ccc2ncnc(Nc3cccc(O)c3)c2c1,67.9%
12,O=C1C=C(C(O)c2ccc(O)cc2)C(=O)c2ccccc21 (configuration not stated),111%
